Measured values reported in PubChem BioAssay.
For part of these data: Measured potencies and affinities stand elsewhere. Calls of active or inactive are those of the source.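 The calls were made as follows, unless noted: active = primary screen activator hit with a dose response curve and TRPC4 channel activation at any tested dose; inactive = no activation, no dose response, or not a primary hit.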

Tests used:
[1] = system: TRPC4 beta (transient receptor potential cation channel C4), mouse; experiment: activators of mouse TRPC4 channel, confirmation, cell-based, Fluo4 calcium, HEK293 TRPC4beta/mu-opioid, duplicates, 10 µM (AID 2426;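 active = fluorescence ratio normalized to control raised more than 50% in primary screen plus both repeat runs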); settings: Fluo4 calcium fluorescence, at 10 µM; stronger effect = higher value
[2] = system: transient receptor potential cation channel C4 beta (TRPC4), mouse; experiment: activators of mouse TRPC4 channel, confirmation, cell-based, second round, Fluo4, HEK293 TRPC4beta/mu-opioid, 1 µM (AID 2461;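 active = primary screen active and over 50% activation in each of two duplicate runs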); settings: Fluo4 calcium fluorescence, at 1 µM; stronger effect = higher value
[3] = system: TRPC4 (transient receptor potential cation channel C4 beta), mouse; experiment: positive allosteric modulators of mouse TRPC4, confirmation, cell-based, second round, Fluo-4, HEK293 TRPC4beta/mu-opioid, 1 µM (AID 2554;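 active = primary screen hit whose fluorescence ratio, in both repeats, exceeds the weak agonist control mean by 3 SD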); settings: DAMGO EC20, Fluo-4 calcium flux, at 1 µM; stronger effect = higher value
[4] = system: TRPC4 beta (transient receptor potential cation channel C4), mouse; experiment: positive allosteric modulators of mouse TRPC4, confirmation, cell-based, Fluo-4, HEK293 TRPC4beta/mu-opioid (AID 2555;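 active = primary screen hit whose calcium fluorescence ratio, in both repeats, exceeds the weak agonist control mean by 3 SD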); settings: DAMGO EC20, Fluo-4 calcium flux, at 10 µM; stronger effect = higher value
[5] = molecular target: Short transient receptor potential channel 4 (Mus musculus) (UniProt Q9QUQ5); experiment: inhibitors of mouse TRPC4 channel, confirmation, cell-based, Fluo4, HEK293 TRPC4beta/mu-opioid (AID 2636;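 active = calcium signal cut by more than 3 SD below the full-agonist control yet still positive, in both repeats and the earlier primary screen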); settings: DAMGO, Fluo4 calcium flux, at 10 µM; stronger effect = higher value
Short transient receptor potential channel 4 (Mus musculus), sequence (Q9QUQ5 whole entry, looked up): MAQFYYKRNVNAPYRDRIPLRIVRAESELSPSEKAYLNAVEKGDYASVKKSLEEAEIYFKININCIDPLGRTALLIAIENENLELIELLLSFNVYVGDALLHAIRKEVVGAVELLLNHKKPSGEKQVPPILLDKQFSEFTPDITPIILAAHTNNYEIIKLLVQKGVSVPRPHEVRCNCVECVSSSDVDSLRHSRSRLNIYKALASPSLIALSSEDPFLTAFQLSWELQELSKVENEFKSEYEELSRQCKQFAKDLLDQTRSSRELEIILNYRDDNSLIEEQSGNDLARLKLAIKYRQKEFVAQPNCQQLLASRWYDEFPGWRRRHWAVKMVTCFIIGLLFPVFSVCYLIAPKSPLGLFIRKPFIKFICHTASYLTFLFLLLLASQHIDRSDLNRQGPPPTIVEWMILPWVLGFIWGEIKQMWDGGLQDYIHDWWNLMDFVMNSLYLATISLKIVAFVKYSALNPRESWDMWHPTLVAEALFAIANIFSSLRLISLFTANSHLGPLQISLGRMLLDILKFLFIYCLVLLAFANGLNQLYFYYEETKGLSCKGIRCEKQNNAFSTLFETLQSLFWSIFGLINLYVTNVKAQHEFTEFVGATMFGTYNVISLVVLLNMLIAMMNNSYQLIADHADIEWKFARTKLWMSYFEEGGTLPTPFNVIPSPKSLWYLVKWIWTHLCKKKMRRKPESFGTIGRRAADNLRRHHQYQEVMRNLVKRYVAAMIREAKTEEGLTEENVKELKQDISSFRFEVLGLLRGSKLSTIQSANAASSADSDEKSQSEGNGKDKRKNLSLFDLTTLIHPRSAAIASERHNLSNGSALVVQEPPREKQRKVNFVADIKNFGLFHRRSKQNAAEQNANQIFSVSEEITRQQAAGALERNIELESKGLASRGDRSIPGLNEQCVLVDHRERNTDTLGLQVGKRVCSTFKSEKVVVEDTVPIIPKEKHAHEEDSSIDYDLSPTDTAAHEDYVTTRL

[6] = molecular target: Short transient receptor potential channel 4 (Mus musculus) (UniProt Q9QUQ5); experiment: inhibitors of mouse TRPC4 channel, confirmation, cell-based, second round, Fluo4, HEK293 TRPC4beta/mu-opioid, 1 µM (AID 2637;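 active = calcium signal ratio cut to more than 3 SD under the fully stimulated control mean yet still positive, in both repeats and the primary screen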;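 as to inhibition: percent of integrated ratio relative to wells lacking test compound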); settings: Fluo4 calcium flux, DAMGO, at 1 µM; stronger effect = higher value
[7] = molecular target: Short transient receptor potential channel 4 (Mus musculus) (UniProt Q9QUQ5); experiment: mouse TRPC4 channel activators, dose response, cell-based, HEK293 TRPC4/mu-opioid, Fluo-4 calcium (AID 434937)
[8] = molecular target: Short transient receptor potential channel 4 (Mus musculus) (UniProt Q9QUQ5); experiment: TRPC4 positive allosteric modulators, dose response, cell-based, HEK293 TRPC4/mu-opioid, Fluo-4 calcium, EC20 DAMGO (AID 434941;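 active = earlier screen potentiator hit that boosts the TRPC4 ion channel at some dose, with a dose response; inactive = no potentiation, no dose response, or not a prior hit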;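 also: calcium entry triggered by an EC20 dose of DAMGO at the co-expressed mu-opioid receptor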)
[9] = molecular target: Short transient receptor potential channel 6 (Mus musculus) (UniProt Q61143); experiment: inhibition of mouse TRPC6 channel, confirmation, selectivity assay for TRPC4 inhibitor project, cell-based, HEK293, membrane potential dye, duplicate (AID 434948;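 active = active in primary screen and both duplicates, each dropping signal beyond three positive-control SD with fluorescence still positive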); settings: HEK293 TRPC6, membrane potential dye fluorescence, at 10 µM, stimulated with maximal-effect acetylcholine; stronger effect = higher value
Short transient receptor potential channel 6 (Mus musculus), sequence (Q61143 whole entry, looked up): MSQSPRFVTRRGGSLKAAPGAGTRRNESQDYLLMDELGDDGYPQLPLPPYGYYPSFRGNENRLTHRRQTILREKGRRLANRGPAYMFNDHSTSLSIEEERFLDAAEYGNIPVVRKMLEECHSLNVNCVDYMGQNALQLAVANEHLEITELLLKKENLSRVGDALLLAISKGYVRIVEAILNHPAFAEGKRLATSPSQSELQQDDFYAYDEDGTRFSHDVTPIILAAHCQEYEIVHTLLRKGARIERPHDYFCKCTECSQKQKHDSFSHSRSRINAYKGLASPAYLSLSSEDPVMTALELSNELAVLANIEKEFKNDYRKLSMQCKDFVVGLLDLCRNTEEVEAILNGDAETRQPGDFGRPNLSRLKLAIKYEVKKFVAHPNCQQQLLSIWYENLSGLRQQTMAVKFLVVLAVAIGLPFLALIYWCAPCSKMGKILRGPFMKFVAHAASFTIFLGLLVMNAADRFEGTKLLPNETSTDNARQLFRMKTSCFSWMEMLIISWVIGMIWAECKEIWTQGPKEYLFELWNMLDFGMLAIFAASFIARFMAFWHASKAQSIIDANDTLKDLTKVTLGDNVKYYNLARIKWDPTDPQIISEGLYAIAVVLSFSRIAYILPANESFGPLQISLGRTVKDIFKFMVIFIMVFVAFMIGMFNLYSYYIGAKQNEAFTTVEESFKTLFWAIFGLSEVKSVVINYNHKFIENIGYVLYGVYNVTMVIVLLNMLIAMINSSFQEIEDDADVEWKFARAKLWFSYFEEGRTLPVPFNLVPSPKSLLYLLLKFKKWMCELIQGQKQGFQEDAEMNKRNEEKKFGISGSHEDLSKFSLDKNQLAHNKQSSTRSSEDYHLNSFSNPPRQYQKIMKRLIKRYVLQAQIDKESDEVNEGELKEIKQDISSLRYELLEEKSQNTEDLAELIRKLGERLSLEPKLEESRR

[10] = molecular target: Short transient receptor potential channel 6 (Mus musculus) (UniProt Q61143); experiment: activation of mouse TRPC6 channel, confirmation, selectivity assay for TRPC4 activator project, cell-based, HEK293, membrane potential dye, duplicate (AID 434950;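 active = membrane potential signal rise above negative control mean plus 3 SD in both duplicates, also active in the earlier TRPC4 screen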); settings: HEK293 TRPC6, membrane potential fluorescence, at 10 µM; stronger effect = higher value
[11] = molecular target: Short transient receptor potential channel 6 (Mus musculus) (UniProt Q61143); experiment: TRPC6 potentiation by TRPC4 potentiator hits, confirmation, selectivity assay for TRPC4 potentiator project, HEK293 cells, membrane potential dye, duplicate (AID 434952;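 active = compound raising the membrane signal above positive-control mean plus 3 SD in both repeats, and a primary screen hit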); settings: HEK293 TRPC6, membrane potential dye fluorescence, at 10 µM, maximal acetylcholine added after compound; stronger effect = higher value
[12] = molecular target: Short transient receptor potential channel 4 (Mus musculus) (UniProt Q9QUQ5); experiment: calcium flux activators in TRPC4/5HT1a cells, counter-screen for TRPC4 activator project, cell-based, second counter screen, HEK293 TRPC4/5HT1a, Fluo-4 (AID 434977;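 active = calcium signal rise above buffer-control mean plus 5 SD in both duplicates, and also a hit in the primary screen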); settings: Fluo-4 calcium flux, at 10 µM; stronger effect = higher value
[13] = calcium flux inhibitors in TRPC4/5HT1a cells, confirmation, counter-screen for TRPC4 inhibitor project, cell-based, second counter screen, HEK293 TRPC4/5HT1a, Fluo-4 (AID 434978;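 active = primary screen active whose calcium signal fell more than 3 SD beyond the full-serotonin control mean in both duplicate plates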); settings: Fluo-4 calcium flux, at 10 µM, serotonin added to trigger calcium flux; stronger effect = higher value
[14] = system: TRPC4 (mouse), co-expressed with 5HT1a in HEK293; experiment: calcium flux potentiators in TRPC4/5HT1a cells, confirmation, counter-screen for TRPC4 potentiator project, cell-based, second counter screen, HEK293 TRPC4/5HT1a, Fluo-4 (AID 434979;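 active = signal rise over 3 SD above mean of control wells given weak agonist, in both repeats and first screen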); settings: Fluo-4 calcium flux, at 10 µM, serotonin added at its EC20 dose; stronger effect = higher value
[15] = calcium flux activation in mu-opioid HEK293 cells, confirmation, counter-screen for TRPC4 activator project, cell-based, HEK293 mu-opioid receptor line (AID 449723;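 active = hit in primary screen, with calcium signal over 5 SD above buffer well mean in both duplicates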;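 also: counter screen cells carry the mu-opioid receptor alone and lack TRPC4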); settings: Fluo-4 calcium fluorescence, at 10 µM; stronger effect = higher value
[16] = calcium flux enhancement in mu-opioid HEK293 cells, confirmation, counter-screen for TRPC4 allosteric potentiator project, cell-based, HEK293 mu-opioid receptor line (AID 449724;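 active = calcium signal rise more than 3 SD above the low-dose agonist control mean, in both duplicate plates and the primary screen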); settings: Fluo-4 calcium flux, at 10 µM, compound added before EC20 DAMGO stimulus; stronger effect = higher value

Measured: inhibition

COc1ccc(C(CNC(=O)c2oc3ccc(Cl)cc3c2C)N2CCCCC2)cc1 (stereo not given)
active: [5] 83%
inactive: [1] | [2] | [3] | [4] | [6] | [7] | [8] | [9] | [10] | [11] | [12] | [13] | [14] | [15] | [16]

CCOC(=O)C1(CCOc2ccccc2)CCN(Cc2cccn2-c2ncccn2)CC1
inactive: [1] | [2] | [3] | [4] | [7] | [8] | [10] | [11] | [12] | [13] | [14] | [15] | [16]
active: [5] 86% | [6] 43% | [9] 52.5%

COc1ccc2nc(C)cc(NCc3ccc(F)cc3)c2c1
active: [5] 84% | [9] 56%
inactive: [1] | [2] | [3] | [4] | [6] | [7] | [8] | [10] | [11] | [12] | [13] | [14] | [15] | [16]

Cc1nc(N2CCN(c3ccccn3)CC2)c2c(C)c(C(=O)N3CCN(c4ccccc4F)CC3)sc2n1
active: [5] 93%
inactive: [1] | [2] | [3] | [4] | [6] | [7] | [8] | [9] | [10] | [11] | [12] | [13] | [14] | [15] | [16]

CC(=O)Nc1ccc(S(=O)(=O)NC2=C(N3CCN(Cc4ccccc4)CC3)C(=O)c3ccccc3C2=O)cc1
inactive: [1] | [2] | [3] | [4] | [7] | [8] | [10] | [11] | [12] | [13] | [14] | [15] | [16]
active: [5] 72% | [6] 40% | [9] 30%

NC(=O)c1nsc(C(=O)N(Cc2ccco2)C(C(=O)NCC2CCCO2)c2ccc(F)cc2)c1N (stereo not given)
inactive: [1] | [2] | [3] | [4] | [6] | [7] | [8] | [9] | [10] | [11] | [12] | [13] | [14] | [15] | [16]
active: [5] 76%

Cc1cccc(N2CCN(Cc3ccoc3)CC2)c1C
inactive: [1] | [2] | [3] | [4] | [6] | [7] | [8] | [9] | [10] | [11] | [12] | [14] | [15] | [16]
active: [5] 72% | [13] 25.2%

COc1cc(CNC2CCCC2)c(Br)cc1OC1CCCC1
active: [5] 95% | [9] 53%
inactive: [1] | [2] | [3] | [4] | [6] | [7] | [8] | [10] | [11] | [12] | [13] | [14] | [15] | [16]

Cc1ncsc1CCOC(=O)C12CC3CC(CC(C3)C1)C2
active: [5] 94% | [13] 17.8%
inactive: [1] | [2] | [3] | [4] | [6] | [7] | [8] | [9] | [10] | [11] | [12] | [14] | [15] | [16]

CCOC(=O)C1(CCOC)CCN(C(C)CCc2ccc(OC)cc2)CC1 (stereo not given)
inactive: [1] | [2] | [3] | [4] | [6] | [7] | [8] | [9] | [10] | [11] | [12] | [13] | [14] | [15] | [16]
active: [5] 75%

Cc1ccc(-c2c[n+](Cc3cccc(Cl)c3)c3n2CCC3)cc1
active: [5] 93% | [6] 76% | [13] 14.8%
inactive: [1] | [2] | [3] | [4] | [7] | [8] | [9] | [10] | [11] | [12] | [14] | [15] | [16]

Cc1c(N)c(C(C)(C)C)cc(C(C)(C)C)c1[N+](=O)[O-]
active: [5] 92% | [13] 29.4%
inactive: [1] | [2] | [3] | [4] | [6] | [7] | [8] | [9] | [10] | [11] | [12] | [14] | [15] | [16]

Cc1ccc2nc(C)c3c(c2c1)N(c1ccc(F)cc1)CC3
active: [5] 90% | [6] 71% | [9] 25% | [13] 33.8%
inactive: [1] | [2] | [3] | [4] | [7] | [8] | [10] | [11] | [12] | [14] | [15] | [16]

CCN(CC)CCN(C(=O)c1ccccc1OC)c1nc2ccc(F)cc2s1
active: [5] 84%
inactive: [1] | [2] | [3] | [4] | [6] | [7] | [8] | [9] | [10] | [11] | [12] | [13] | [14] | [15] | [16]

NC1=NC2=C(CCCC2)C2(CCCCC2)S1
active: [5] 91% | [9] 44.5% | [13] 14%
inactive: [1] | [2] | [3] | [4] | [6] | [7] | [8] | [10] | [11] | [12] | [14] | [15] | [16]
